{"source": "PubChem BioAssay (NCATS)", "note": "Inconclusive results are not listed. Calls of active or inactive are those of the source. Calls follow the shape of the dose curve; as a rule, active = well fitted curve in the direction sought with a large enough effect; inconclusive = small, poorly fitted or top-dose-only effect, or another doubt; inactive = no such curve, though single readings can be large; an effect the other way counts as inactive or inconclusive."}
{"experiment": "P-glycoprotein substrates identified in KB-3-1 adenocarcinoma cell line, qHTS therapeutic library screen (AID 1346986); also: nearly all actives have a fitted effect of over 60% in size", "conditions": "KB-3-1 parental cells viability, CellTiter-Glo, 72 h; series mostly up to 44.5 µM; activity change, negative = cytotoxicity: at the top concentration", "procedure,_shortened": "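72 h cell-killing screen, 500 cells/well, CellTiter-Glo luminescence. Paired lines KB-3-1/KB-8-5-11; P-gp dependence checked by tariquidar co-treatment and HEK-293 MDR-19 versus empty-vector cells.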"}
{"compound": "C=CC1(C)CC(O)C2(CCC3C(C)(C(=O)O)CCCC3(C)C2=O)C1", "note": "(centres undefined)", "outcome": "inactive"}
{"compound": "Cc1cc(C)cc(NC(=O)Cc2ccc(OC(C)(C)C(=O)O)cc2)c1", "outcome": "inactive"}
{"compound": "COc1cc(C(O)C(CO)Oc2ccc(CCCO[C@@H]3O[C@@H](C)[C@H](O)[C@@H](O)[C@H]3O)cc2OC)ccc1O", "note": "(some centres undefined)", "outcome": "inactive [at 17.4 µM]"}
{"compound": "COC(=O)[C@H](OC(C)=O)[C@H]1C(C)(C)C(=O)[C@H]2CC3=C4CC(=O)O[C@@H](c5ccoc5)[C@]4(C)CCC3[C@@]1(C)C2=O", "note": "(some centres undefined)", "outcome": "inactive [at 17.4 µM]"}
{"compound": "OCCc1ccc(O[C@@H]2O[C@H](CO)[C@@H](O)[C@H](O)[C@H]2O)c(O)c1", "outcome": "inactive"}
{"compound": "NC(=O)c1cccc(-c2cc(O)cc(OC(=O)NC3CCCCC3)c2)c1", "outcome": "inactive [at 17.4 µM]"}
{"compound": "C=C1CC[C@H]2[C@@H](/C=C(\\C)C(=O)[C@@]3(OC(C)=O)C[C@H](C)[C@H](OC(C)=O)[C@@H]3[C@H]1OC(C)=O)C2(C)C", "outcome": "inactive [at 17.4 µM]"}
{"compound": "CC1CCC2C(C)(C)C(O)CCC2(C)C12Cc1c(O)cc3c(c1O2)C(N)=NC3", "note": "(centres undefined)", "outcome": "inactive"}
{"compound": "C[C@@H]1O[C@@H](O[C@H]2[C@H](O[C@H]3CC[C@@]4(C)C(CC[C@]5(C)C4CC=C4[C@@H]6CC(C)(C)CC[C@]6(C(=O)O)CC[C@]45C)[C@]3(C)CO)OC[C@H](O)[C@@H]2O)[C@H](O)[C@H](O[C@@H]2OC[C@@H](O)[C@H](O)[C@H]2O)[C@H]1O", "note": "(some centres undefined)", "outcome": "inactive [at 9.29 µM]"}
{"compound": "CC(=O)c1c(C)cc(O)cc1O[C@@H]1O[C@H](CO)[C@@H](O)[C@H](O)[C@H]1O", "outcome": "inactive"}
{"compound": "CC(=O)OC[C@@]12[C@H](O)C[C@@H](C)[C@]3(C[C@@H](c4ccoc4)OC3=O)[C@H]1C[C@H](O)C[C@]21CO1", "outcome": "inactive [at 17.4 µM]"}
{"compound": "C[C@H]1[C@H](C)CC[C@]2(C(=O)O)CC[C@]3(C)C(=CC[C@@H]4[C@@]5(C)C[C@@H](O)[C@H](O)[C@@](C)(CO)[C@@H]5CC[C@]43C)[C@H]12", "outcome": "inactive"}
{"compound": "CCCCN(CCCC)C(=O)CN1C[C@H](c2ccc3c(c2)OCO3)[C@@H](C(=O)O)[C@@H]1c1ccc(OC)cc1", "outcome": "inactive"}
{"compound": "CC1=CC(=O)CC(C)(C)C1(O)CCC(C)O", "note": "(centres undefined)", "outcome": "inactive"}
{"experiment": "P-glycoprotein substrates identified in KB-8-5-11 adenocarcinoma cell line, qHTS therapeutic library screen (AID 1346987); also: nearly all actives have a fitted effect of over 65% in size; as to activity change, negative = cytotoxicity: % is scaled to controls: 0 for no effect and ±100 for the full control effect", "conditions": "KB-8-5-11 (P-gp overexpressing) viability, CellTiter-Glo, 72 h; series mostly up to 44.5 µM; activity change, negative = cytotoxicity: at the top concentration", "procedure,_shortened": "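Luminescence from CellTiter-Glo, read 5 min after addition, quantified survival of KB-8-5-11 (P-gp-overexpressing) cells exposed to compounds for 72 h. AC50 was derived from concentration-response curves.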"}
{"compound": "CC(=O)OCC(=O)[C@@]12OC3(CCCC3)O[C@@H]1C[C@H]1[C@@H]3CCC4=CC(=O)C=C[C@]4(C)[C@@]3(F)[C@@H](O)C[C@@]12C", "activity change, negative = cytotoxicity": "-16.9% (inactive)"}
{"compound": "C=CC1(C)CC(O)C2(CCC3C(C)(C(=O)O)CCCC3(C)C2=O)C1", "note": "(centres undefined)", "outcome": "inactive"}
{"compound": "Cc1cc(C)cc(NC(=O)Cc2ccc(OC(C)(C)C(=O)O)cc2)c1", "activity change, negative = cytotoxicity": "4.1% (inactive)"}
{"compound": "C=C1CC[C@@H]2[C@](C)(CO)[C@H](O)CC[C@@]2(C)[C@@H]1C/C=C1/C(=O)OC[C@H]1O", "activity change, negative = cytotoxicity": "-31% (inactive)"}
{"compound": "COc1cc(C(O)C(CO)Oc2ccc(CCCO[C@@H]3O[C@@H](C)[C@H](O)[C@@H](O)[C@H]3O)cc2OC)ccc1O", "note": "(some centres undefined)", "outcome": "inactive [at 17.3 µM]"}
{"compound": "COC(=O)[C@H](OC(C)=O)[C@H]1C(C)(C)C(=O)[C@H]2CC3=C4CC(=O)O[C@@H](c5ccoc5)[C@]4(C)CCC3[C@@]1(C)C2=O", "note": "(some centres undefined)", "activity change, negative = cytotoxicity": "4.12% [at 17.3 µM] (inactive)"}
{"compound": "OCCc1ccc(O[C@@H]2O[C@H](CO)[C@@H](O)[C@H](O)[C@H]2O)c(O)c1", "activity change, negative = cytotoxicity": "8.43% (inactive)"}
{"compound": "CO[C@@]12CC3[C@@H]([C@@H](O)[C@@H](OC(C)=O)C4[C@](C)(COC(C)=O)CCC[C@]34C)[C@@H](C)C1=CC(=O)O2", "note": "(some centres undefined)", "outcome": "inactive [at 17.3 µM]"}
{"compound": "C[C@@H](OC(=O)/C=C/c1ccc(O)cc1)C1=C[C@]2(C=C[C@@H]3C(C(=O)O)=CO[C@@H](O[C@@H]4O[C@H](CO[C@@H]5O[C@H](CO)[C@@H](O)[C@H](O)[C@H]5O)[C@@H](O)[C@H](O)[C@H]4O)[C@@H]32)OC1=O", "outcome": "inactive [at 17.3 µM]"}
{"compound": "CC1(C)C(O)CCC2(C)C1C(O)C=C1COC(=O)C12O", "note": "(centres undefined)", "activity change, negative = cytotoxicity": "9.08% (inactive)"}
{"compound": "CN1C(=O)c2ccccc2NC(=O)[C@]12O[C@@H]2c1cccc(O)c1", "activity change, negative = cytotoxicity": "8.4% (inactive)"}
{"compound": "CC(=O)OCC(=O)O[C@@H]1[C@H]2[C@@H](OC(=O)c3ccccc3)[C@@H](C)C[C@]2(O)[C@H](OC(C)=O)C2(C)[C@H]3CC(C)(C)C(=O)[C@@H]3CC1(OC(C)=O)[C@@H]2OC(C)=O", "note": "(some centres undefined)", "activity change, negative = cytotoxicity": "-14.7% [at 17.3 µM] (inactive)"}
{"compound": "O=C(O)c1cc(O)c2cccc(O)c2c1O[C@@H]1O[C@H](CO)[C@@H](O)[C@H](O)[C@H]1O", "outcome": "inactive"}
{"compound": "CC[C@@H](c1ccc(F)c(F)c1)n1c(C(=O)OC)c(-c2ccno2)[nH]c1=S", "activity change, negative = cytotoxicity": "-13.6% (inactive)"}
{"compound": "C[C@@H]1O[C@@H](O[C@H]2[C@H](O[C@H]3[C@H](O[C@H]4CC[C@@]5(C=O)C(CC[C@]6(C)C5CC=C5C7CC(C)(C)C[C@@H](O)[C@]7(C)CC[C@]56C)C4(C)C)O[C@H](C(=O)O)[C@@H](O)[C@@H]3O)OC[C@@H](O)[C@@H]2O)[C@H](O)[C@H](O)[C@H]1O", "note": "(some centres undefined)", "activity change, negative = cytotoxicity": "5.8% [at 9.29 µM] (inactive)"}
